# Source: the supplement of paper PMC9254222
# Whole data set: some 1,100 compounds, median “Renilla luciferase signal (cell health) relative to plate median” near 0.97, cut for the highest 2% near 1.6. Only a selection was taken, and the highest values are over-represented in it overall.
# Tested on: HEK293T (UBE3A T485A transfected, BAR Wnt reporter)
# Assay: Renilla luciferase signal (cell health) relative to plate median (fold (linear ratio)); higher = higher Renilla signal
# Details: 24 h
# In short: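 Each value averages four biological replicates in HEK293T cells grown at 4500 cells/well in DMEM with 10% FBS at 37°C and 5% CO2. The cells were transfected with a BAR firefly luciferase Wnt reporter, TK-Renilla and an expression plasmid, then four hours later robotically treated with the chemicals at 0.01–100 uM for 24 h. Dual-Glo luciferase signals were median-centred per plate, with the firefly/Renilla ratio reported as Wnt activity and raw Renilla as cell health.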
SMILES,Renilla luciferase signal (concentration: 0.1 uM),Renilla luciferase signal (concentration: 1 uM),Renilla luciferase signal (concentration: 10 uM),Renilla luciferase signal (concentration: 100 uM),Renilla luciferase signal (concentration: 0.01 uM)
Cc1nc(-c2ccccn2)ncc1C(=O)Nn1cc(C)c2cc(F)ccc21,0.941,0.877,1.05,1.02,–
CCCN(CCC)C(=O)SCC,0.898,1.09,0.918,2.92,0.911
CCc1ccc(O)c(C(C)(C)C)c1 [2-tert-Butyl-4-ethylphenol],1.28,1.07,1.02,1.22,–
CC(=O)c1ccccc1 [Acetophenone],0.867,0.964,0.94,1.11,–
Cc1occc(=O)c1O [Maltol],0.895,0.982,0.967,1.11,–
NC(CCCP(=O)(O)O)C(=O)O (racemic),0.901,1.22,1.06,2.45,0.767
"OCCC(F)(F)C(F)(F)C(F)(F)C(F)(F)C(F)(F)C(F)(F)C(F)(F)C(F)(F)F [1,1,2,2-Tetrahydroperfluoro-1-decanol]",0.4,0.824,0.813,1.27,–
CN(C)[C@@H]1C(O)=C(C(N)=O)C(=O)[C@@]2(O)C(O)=C3C(=O)c4c(O)cccc4[C@@](C)(O)[C@H]3C[C@@H]12 [Tetracycline],0.672,0.805,0.694,1.7,–
Cc1c(C)c2c(c(C)c1O)CCC(C)(COc1ccc(CC3SC(=O)NC3=O)cc1)O2 (stereo not drawn) [Troglitazone],0.923,0.982,0.892,0.0852,–
Cc1ccc2oc(CN(Cc3ccccc3)C(=O)Nc3c(F)cc(F)cc3F)c(-c3ccc(Cl)cc3)c2c1,0.953,0.858,0.846,0.482,–
O=C(O)c1cccc(C[C@@H]2COc3ccc(OCc4nc5cc(F)ccc5s4)cc3[C@@H]2O)c1,1.04,1.05,1.17,0.94,–
"Cc1ccc(C)c(O)c1 [2,5-Dimethylphenol]",1.01,0.973,1.14,1.28,–
Cc1ccc(N)cc1O [5-Amino-2-methylphenol],1,1.22,1.28,1.78,–
Sc1nc2ccccc2s1 [2-Mercaptobenzothiazole],0.981,0.791,0.768,0.92,–
Cn1cnc([N+](=O)[O-])c1Sc1ncnc2nc[nH]c12 [Azathioprine],0.939,0.983,0.605,0.0481,–
CNCc1ccc(NC(=O)c2c[nH]c3c2C(=O)CCC3)cc1,0.616,0.8,0.437,0.144,–
COc1cccc(-c2ccc(/C=C\CN3CCCCCC3)cc2Cl)c1.Cl,1.01,1.16,1.14,2.06,–
CCCCCCCCOC(=O)c1cc(O)c(O)c(O)c1 [Octyl gallate],0.909,0.947,0.814,0.0786,–
Cl.Nc1ccn([C@@H]2O[C@H](CO)[C@@H](O)[C@@H]2O)c(=O)n1 [Cytarabine hydrochloride],0.829,0.907,0.626,0.809,–
O=C(O)c1ccccc1 [Benzoic acid],1.21,1.13,1.35,1.77,–
CCCCCCCC(=O)OC [Methyl octanoate],1.03,0.911,1.04,1.61,–

SMILES,Renilla luciferase signal (concentration: 0.1 uM),Renilla luciferase signal (concentration: 1 uM),Renilla luciferase signal (concentration: 10 uM),Renilla luciferase signal (concentration: 100 uM),Renilla luciferase signal (concentration: 0.01 uM)
CC(C)(C)C(O)C(Cc1ccc(Cl)cc1)n1cncn1 (stereo not drawn) [Paclobutrazol],1.16,1.06,1.22,1.62,1.25
O=c1c(-c2ccc(O)cc2)coc2cc(O)cc(O)c12 [Genistein],0.604,0.77,0.58,1.01,0.617
Cc1cn([C@H]2C=C[C@@H](CO)O2)c(=O)[nH]c1=O [Stavudine],0.957,1.07,0.973,0.903,–
CCOC(=O)C(C)(C)Oc1ccc(Cl)cc1 [Clofibrate],0.962,1.02,1.17,1.38,–
CN(C)c1ccc(C(=C2C=CC(=[N+](C)C)C=C2)c2ccc(N(C)C)cc2)cc1.[Cl-] [Gentian Violet],0.155,0.0242,0.0245,0.0226,–
CCCCCCCCCCCCN1CCCC1=O [1-Dodecyl-2-pyrrolidinone],0.846,0.856,0.929,0.883,–
CCOCCOCCOCCO [2-[2-(2-Ethoxyethoxy)ethoxy]ethanol],0.893,0.862,0.833,0.954,–
CCCCCCCCCCCCCCCCCC(=O)O [Octadecanoic acid],0.913,0.958,0.923,1.4,–
CCOc1ccc2c(c1)C(C)=CC(C)(C)N2 [Ethoxyquin],1,1.01,0.86,0.0339,–
CCCCCCCCCCCCCCO [1-Tetradecanol],0.93,0.831,0.94,0.92,–
CC(=O)OC1CC(C)OC(C)O1 (stereo not drawn) [Dimethoxane],1.23,1.1,1.26,1.63,–
Cc1ccc(S(=O)(=O)NC(=O)NN2CCCCCC2)cc1 [Tolazamide],0.729,0.841,0.872,1.19,–
CC(=O)Nc1ccc(O)cc1 [Acetaminophen],0.68,0.735,0.812,1.3,–
C=CCc1ccc(OC)c(OC)c1 [Methyleugenol],0.897,0.832,0.797,0.924,–
CCCCCCCCCCCCCCC [Pentadecane],0.808,0.899,0.973,1.16,–
CC1(C)CC(N=C=O)CC(C)(CN=C=O)C1 (stereo not drawn) [Isophorone diisocyanate],0.927,0.855,0.865,0.953,–
CCCCCCCCCCCC(=O)OC [Methyl dodecanoate],0.884,0.792,0.85,0.89,–
"OCC(CO)(CBr)CBr [2,2-Bis(bromomethyl)-1,3-propanediol]",0.999,0.961,1.01,1.07,–
O=C(O)c1ccccc1C(c1ccc(O)cc1)c1ccc(O)cc1 [Phenolphthalin],1.11,1.1,0.958,0.886,–
Fc1ccccc1[C@@H](F)CO[C@H]1CC[C@H](Nc2[nH]cnc3nncc2-3)CC1,1.06,1.09,0.996,0.148,–
